Laboratory results as given in the supplement of paper PMC11732987, “Enantioselective OTUD7B fragment discovery through chemoproteomics screening and high-throughput optimisation” (Communications Chemistry, 2025).

Key:
Experiment in all cases: log2 ratio of Biotin-Ahx-Ub-VS probe labelling (fragment/DMSO); higher = less target engagement (more negative = stronger competition), active = hit call of the paper (q ≤ 0.05, log2 ratio ≤ -1)
Settings in all cases: compound concentration: 200 uM; treatment time: 3 h
[1] = target: T1, USP19 (UniProt O94966)
T1 sequence (whole entry): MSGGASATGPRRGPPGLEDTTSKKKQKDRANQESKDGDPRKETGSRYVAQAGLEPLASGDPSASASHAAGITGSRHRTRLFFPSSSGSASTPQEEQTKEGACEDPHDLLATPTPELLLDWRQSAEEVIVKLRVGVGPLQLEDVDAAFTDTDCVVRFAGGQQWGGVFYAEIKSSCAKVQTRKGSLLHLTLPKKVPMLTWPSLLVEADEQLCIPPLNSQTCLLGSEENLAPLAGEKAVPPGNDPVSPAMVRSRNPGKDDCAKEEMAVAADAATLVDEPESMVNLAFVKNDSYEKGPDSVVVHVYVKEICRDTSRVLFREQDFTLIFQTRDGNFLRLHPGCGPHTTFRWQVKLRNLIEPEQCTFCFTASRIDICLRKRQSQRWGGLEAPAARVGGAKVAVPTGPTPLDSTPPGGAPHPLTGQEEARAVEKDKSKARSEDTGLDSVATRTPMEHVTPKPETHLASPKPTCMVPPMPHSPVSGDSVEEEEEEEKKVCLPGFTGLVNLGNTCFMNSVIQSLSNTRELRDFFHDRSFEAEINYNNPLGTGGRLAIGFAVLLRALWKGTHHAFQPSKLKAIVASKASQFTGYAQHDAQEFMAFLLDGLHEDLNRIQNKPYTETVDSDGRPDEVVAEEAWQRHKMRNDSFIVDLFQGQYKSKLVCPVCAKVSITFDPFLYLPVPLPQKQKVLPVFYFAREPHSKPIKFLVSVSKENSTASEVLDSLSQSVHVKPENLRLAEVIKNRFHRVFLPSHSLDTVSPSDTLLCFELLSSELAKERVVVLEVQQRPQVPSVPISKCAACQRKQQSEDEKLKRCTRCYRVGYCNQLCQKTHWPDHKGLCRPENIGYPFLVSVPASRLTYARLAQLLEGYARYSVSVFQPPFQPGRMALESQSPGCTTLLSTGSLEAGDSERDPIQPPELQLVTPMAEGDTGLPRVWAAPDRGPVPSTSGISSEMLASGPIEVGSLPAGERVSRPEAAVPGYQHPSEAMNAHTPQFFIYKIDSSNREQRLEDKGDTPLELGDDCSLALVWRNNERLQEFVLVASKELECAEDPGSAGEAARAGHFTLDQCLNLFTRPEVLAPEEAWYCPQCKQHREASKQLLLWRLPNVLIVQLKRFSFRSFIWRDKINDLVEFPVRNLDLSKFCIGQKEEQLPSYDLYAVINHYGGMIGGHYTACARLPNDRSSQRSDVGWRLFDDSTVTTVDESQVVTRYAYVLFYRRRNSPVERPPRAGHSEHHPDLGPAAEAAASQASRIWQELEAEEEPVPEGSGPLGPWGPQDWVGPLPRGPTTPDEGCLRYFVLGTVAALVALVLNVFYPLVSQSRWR
In short: (§1)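 Triplicate samples of HEK293T lysate, 495 µg each, received fragment at 200 µM or vehicle for 3 h, followed by Biotin-Ahx-Ub-VS (0.5 µM final) for 1 h. After NeutrAvidin enrichment of labelled DUBs and LysC/trypsin digestion, peptides were run by diaPASEF LC-MS/MS. The values are average log2 fragment/vehicle ratios from global-median-normalised Spectronaut label-free quantities, tested by unpaired t-test on proteins having ≥2 unique peptides.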

[2] = target: T2, USP22 (UniProt Q9UPT9)
T2 sequence (whole entry): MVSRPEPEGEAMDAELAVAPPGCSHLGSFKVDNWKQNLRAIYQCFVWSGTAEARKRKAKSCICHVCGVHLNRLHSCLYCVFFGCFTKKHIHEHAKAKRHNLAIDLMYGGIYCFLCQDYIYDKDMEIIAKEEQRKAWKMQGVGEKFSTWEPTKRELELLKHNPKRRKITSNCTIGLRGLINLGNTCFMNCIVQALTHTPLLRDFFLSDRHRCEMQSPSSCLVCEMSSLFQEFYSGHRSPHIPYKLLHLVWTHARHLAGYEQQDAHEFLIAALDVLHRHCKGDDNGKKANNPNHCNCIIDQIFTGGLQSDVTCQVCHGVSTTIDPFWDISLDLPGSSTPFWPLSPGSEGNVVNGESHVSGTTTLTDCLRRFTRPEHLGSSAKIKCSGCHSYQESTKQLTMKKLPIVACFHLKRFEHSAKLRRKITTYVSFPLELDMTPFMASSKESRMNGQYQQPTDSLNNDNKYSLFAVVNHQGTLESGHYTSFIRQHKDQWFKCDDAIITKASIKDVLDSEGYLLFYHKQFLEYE
In short: as §1

[3] = target: USP24 (UniProt Q9UPU5)
USP24, sequence (Q9UPU5 whole entry): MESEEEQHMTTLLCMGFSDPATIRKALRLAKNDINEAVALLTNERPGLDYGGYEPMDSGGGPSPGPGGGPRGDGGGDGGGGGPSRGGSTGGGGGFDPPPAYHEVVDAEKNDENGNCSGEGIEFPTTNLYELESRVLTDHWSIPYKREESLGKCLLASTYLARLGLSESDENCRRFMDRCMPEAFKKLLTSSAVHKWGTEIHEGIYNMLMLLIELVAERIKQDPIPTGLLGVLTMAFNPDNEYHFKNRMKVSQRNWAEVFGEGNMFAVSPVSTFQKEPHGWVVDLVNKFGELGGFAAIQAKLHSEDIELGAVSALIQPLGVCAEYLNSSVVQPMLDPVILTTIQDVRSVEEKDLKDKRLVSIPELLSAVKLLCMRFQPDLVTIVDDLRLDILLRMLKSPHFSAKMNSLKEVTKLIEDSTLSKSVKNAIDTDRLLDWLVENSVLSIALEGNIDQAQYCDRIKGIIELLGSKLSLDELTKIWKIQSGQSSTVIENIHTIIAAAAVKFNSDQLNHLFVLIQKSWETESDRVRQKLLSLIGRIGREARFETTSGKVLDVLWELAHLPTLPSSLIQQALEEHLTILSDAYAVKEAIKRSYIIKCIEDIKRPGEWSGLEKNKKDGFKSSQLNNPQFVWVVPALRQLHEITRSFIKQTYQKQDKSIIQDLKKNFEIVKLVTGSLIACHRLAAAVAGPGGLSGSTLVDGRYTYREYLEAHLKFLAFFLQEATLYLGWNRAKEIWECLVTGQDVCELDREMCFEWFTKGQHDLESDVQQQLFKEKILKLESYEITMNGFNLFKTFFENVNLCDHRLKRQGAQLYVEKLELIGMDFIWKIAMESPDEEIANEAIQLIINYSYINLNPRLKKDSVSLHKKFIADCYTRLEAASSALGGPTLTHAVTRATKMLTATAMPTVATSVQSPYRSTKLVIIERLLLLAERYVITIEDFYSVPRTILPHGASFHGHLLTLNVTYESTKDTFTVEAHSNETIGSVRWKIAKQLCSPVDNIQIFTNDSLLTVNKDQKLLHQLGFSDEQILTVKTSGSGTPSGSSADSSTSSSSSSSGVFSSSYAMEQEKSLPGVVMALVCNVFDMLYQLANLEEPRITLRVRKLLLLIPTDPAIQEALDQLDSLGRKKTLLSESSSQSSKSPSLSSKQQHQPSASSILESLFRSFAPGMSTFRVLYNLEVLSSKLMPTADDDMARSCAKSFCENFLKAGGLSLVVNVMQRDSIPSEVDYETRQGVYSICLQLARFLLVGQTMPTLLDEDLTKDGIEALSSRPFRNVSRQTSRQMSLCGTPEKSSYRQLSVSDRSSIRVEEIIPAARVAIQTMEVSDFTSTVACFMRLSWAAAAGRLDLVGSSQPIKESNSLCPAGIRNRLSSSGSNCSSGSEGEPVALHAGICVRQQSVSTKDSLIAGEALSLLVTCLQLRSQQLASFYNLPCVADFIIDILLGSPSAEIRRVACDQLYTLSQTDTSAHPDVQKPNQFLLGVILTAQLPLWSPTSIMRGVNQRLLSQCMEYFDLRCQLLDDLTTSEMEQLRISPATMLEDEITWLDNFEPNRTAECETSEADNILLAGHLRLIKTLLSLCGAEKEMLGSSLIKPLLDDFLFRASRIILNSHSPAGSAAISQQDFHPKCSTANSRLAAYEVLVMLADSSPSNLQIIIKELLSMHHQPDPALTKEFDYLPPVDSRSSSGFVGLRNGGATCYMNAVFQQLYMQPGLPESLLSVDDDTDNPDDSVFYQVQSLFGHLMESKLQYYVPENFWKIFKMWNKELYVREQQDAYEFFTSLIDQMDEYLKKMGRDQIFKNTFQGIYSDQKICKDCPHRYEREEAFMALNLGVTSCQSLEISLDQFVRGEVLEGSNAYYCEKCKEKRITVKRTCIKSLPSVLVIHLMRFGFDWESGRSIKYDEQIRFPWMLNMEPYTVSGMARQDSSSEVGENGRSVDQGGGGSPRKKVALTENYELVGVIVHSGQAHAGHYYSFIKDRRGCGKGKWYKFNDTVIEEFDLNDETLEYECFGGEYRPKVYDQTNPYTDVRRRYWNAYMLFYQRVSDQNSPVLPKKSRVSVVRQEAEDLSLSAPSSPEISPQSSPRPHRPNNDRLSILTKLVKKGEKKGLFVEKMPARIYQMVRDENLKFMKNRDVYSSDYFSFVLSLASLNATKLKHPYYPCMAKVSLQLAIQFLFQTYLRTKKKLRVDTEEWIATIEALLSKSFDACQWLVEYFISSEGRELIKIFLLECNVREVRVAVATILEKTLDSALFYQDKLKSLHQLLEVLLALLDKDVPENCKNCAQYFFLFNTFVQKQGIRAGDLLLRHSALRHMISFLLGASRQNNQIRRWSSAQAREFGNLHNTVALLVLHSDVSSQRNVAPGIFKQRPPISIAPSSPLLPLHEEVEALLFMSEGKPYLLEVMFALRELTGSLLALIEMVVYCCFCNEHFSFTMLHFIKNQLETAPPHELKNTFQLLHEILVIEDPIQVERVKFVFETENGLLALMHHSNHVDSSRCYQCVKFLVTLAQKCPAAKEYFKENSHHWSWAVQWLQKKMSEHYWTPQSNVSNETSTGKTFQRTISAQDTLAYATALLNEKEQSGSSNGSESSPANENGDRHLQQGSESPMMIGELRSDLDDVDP
In short: as §1

[4] = target: T3, USP25 (UniProt Q9UHP3)
T3 sequence (whole entry): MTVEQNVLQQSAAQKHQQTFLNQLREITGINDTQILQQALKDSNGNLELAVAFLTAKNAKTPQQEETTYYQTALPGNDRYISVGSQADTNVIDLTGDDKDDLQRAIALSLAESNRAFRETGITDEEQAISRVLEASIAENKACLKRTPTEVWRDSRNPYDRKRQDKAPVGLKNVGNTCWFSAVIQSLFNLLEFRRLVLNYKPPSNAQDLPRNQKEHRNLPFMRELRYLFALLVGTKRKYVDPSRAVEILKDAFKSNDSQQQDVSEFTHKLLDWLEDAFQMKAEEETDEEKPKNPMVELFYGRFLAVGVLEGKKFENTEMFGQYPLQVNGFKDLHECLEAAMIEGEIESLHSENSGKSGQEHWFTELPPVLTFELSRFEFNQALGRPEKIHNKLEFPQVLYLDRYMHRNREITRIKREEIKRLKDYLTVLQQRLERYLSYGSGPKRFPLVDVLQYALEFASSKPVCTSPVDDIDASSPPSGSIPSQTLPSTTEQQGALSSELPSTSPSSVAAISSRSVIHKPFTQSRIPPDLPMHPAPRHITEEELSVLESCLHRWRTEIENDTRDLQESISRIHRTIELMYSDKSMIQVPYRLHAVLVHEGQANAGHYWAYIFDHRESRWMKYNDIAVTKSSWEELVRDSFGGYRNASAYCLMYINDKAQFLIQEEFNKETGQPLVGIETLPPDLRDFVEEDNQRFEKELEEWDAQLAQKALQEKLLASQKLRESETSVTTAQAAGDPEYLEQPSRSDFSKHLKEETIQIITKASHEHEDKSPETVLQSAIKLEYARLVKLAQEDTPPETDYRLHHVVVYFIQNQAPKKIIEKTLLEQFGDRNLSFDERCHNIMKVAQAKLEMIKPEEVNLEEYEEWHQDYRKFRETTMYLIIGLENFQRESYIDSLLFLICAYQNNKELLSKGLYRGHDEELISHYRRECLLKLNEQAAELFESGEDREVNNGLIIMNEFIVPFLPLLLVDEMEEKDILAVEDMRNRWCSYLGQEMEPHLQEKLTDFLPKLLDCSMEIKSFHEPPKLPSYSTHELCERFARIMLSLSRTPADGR
In short: as §1

[5] = target: T4, USP28 (UniProt Q96RU2)
T4 sequence (whole entry): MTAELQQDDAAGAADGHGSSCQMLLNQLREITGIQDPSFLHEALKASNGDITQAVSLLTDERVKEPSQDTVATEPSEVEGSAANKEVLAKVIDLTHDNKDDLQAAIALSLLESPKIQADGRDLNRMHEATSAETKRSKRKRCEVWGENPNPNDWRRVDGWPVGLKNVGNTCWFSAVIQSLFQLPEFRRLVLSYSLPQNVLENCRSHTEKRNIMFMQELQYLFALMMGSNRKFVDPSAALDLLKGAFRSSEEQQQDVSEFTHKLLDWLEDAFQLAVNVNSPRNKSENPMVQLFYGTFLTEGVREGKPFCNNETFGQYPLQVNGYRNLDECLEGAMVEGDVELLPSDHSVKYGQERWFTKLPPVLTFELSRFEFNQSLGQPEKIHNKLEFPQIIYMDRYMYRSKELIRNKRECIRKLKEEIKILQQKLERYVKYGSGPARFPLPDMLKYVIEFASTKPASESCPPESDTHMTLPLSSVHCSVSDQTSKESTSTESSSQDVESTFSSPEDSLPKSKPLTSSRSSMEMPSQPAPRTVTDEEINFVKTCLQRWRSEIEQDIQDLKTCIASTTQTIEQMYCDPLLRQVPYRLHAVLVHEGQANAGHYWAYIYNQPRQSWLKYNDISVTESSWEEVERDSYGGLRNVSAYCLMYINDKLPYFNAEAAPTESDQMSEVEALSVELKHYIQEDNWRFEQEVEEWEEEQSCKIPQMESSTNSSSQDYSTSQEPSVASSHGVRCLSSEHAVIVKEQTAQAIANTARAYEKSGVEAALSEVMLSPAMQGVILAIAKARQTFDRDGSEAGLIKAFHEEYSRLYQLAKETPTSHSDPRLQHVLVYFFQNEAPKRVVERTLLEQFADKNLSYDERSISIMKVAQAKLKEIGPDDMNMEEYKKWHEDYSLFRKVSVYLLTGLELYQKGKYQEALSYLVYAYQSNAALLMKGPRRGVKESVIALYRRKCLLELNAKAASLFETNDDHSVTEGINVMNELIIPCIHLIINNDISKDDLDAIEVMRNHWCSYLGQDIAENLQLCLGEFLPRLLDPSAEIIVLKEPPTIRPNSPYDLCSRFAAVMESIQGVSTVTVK
In short: as §1

Measured: log2 ratio of Biotin-Ahx-Ub-VS probe labelling

Cl.O=C(CCl)NC1(c2ncccn2)CCC1
inactive: [1] 0.0868 | [2] 0.221 | [3] 0.06 | [4] -0.18 | [5] -0.0581
